Hits are enriched below; roughly 2.2% of the tested compounds scored in any of these assays.
BaF3 parental: parental Ba/F3 cell viability inhibition, counter-screen for JAK2V617F inhibitor project, murine pro-B, CellTiter-Glo luminescence. CellTiter-Glo ATP luminescence. inhibition, % at 5.6 µM. 1.1% of 220,000 active;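 active = inhibition above a per-campaign cutoff, the mean inhibition of all tested compounds plus 3 SD, cut at about 27% in these data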;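 note: 0% = DMSO wells and 100% = JAK Inhibitor I control wells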
KLF5 inhibitor: KLF5 expression inhibitors, primary screen, DLD-1 cells, luminescence | DLD-1 KLF5 promoter-luciferase reporter | inhibition, % at 5 µM | 0.23% of 290,000 active;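 active = inhibition above a per-plate limit of that plate's mean compound inhibition plus 3 SD, cut at about 60% in these data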;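 note: 0% = DMSO wells and 100% = LY294002 at 200 µM; higher means less KLF5 promoter-driven luciferase light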
aSyn 5UTR inh: MLPCN primary screen, SNCA 5' untranslated region | alpha-synuclein 5'UTR reporter, inhibitor activity | inhibition, % (tested at 7.5 µM) | 0.82% of 300,000 active | AID 1813, 2009; in the data active = inhibition above about 60%;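 note: H4 neuroglioblastoma cells stably carrying SNCA 5'UTR luciferase fusion; 0% = DMSO wells and 100% = positive control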
Ba/F3 V617F tox: reduced viability of JAK2V617F-dependent Ba/F3 cells, primary screen, JAK2V617F inhibitor project, cell-based, Ba/F3 EpoR-JAK2V617F, luminescence; ATP luminescence; inhibition, % at 5.6 µM; 1.1% of 220,000 active; AID 1446, 2008;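 active = inhibition above the campaign mean plus 3 SD over all tested compounds, cut at about 24% in these data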;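 note: cytokine-independent growth of Ba/F3 cells driven by EpoR plus mutant JAK2; 0% = DMSO-treated cells and 100% = JAK inhibitor I control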
APP transl inh: inhibitors of APP translation via 5'UTR reporter, primary screen, APP 5'UTR luciferase, SH-SY5Y cells | SH-SY5Y APP 5'UTR-luciferase reporter, luminescence | inhibition, % at 2 µM | 0.82% of 190,000 active | AID 1285, 2008;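 active = inhibition above a set limit, derived from the sample mean plus 3 SD, cut at about 45% in these data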
IEC-6 tox: cytotoxicity in IEC-6 intestinal epithelial cells, primary screen, cytotoxicity control for KLF5 inhibitor project, cell-based, luminescence; IEC-6 cytotoxicity, luminescence viability; inhibition, % at 5 µM; 0.78% of 290,000 active;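 note: 0% = plate median of test compound wells and 100% = cytotoxic reference compound wells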
IEC-6 cytotox cf: cytotoxic compounds in IEC-6 epithelial cells, confirmation, cytotoxicity control, cell-based, luminescence. 63% of 1,900 active. IEC-6 rat intestinal epithelial viability. AID 1907, 2009. shares compounds with IEC-6 tox. inhibition, % at 5 µM;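 note: 0% = vehicle and 100% = reference cytotoxic drug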
Active calls of the source: *; i = inactive; . = not tested or not shown. Cut-off read from the data, not from the text of the source, unless noted: active = inhibition above about 22%; inactive = the rest.

SMILES	BaF3 parental	KLF5 inhibitor	aSyn 5UTR inh	Ba/F3 V617F tox	APP transl inh	IEC-6 tox	IEC-6 cytotox cf
O=C(CSc1ccc2nnc(-c3ccccn3)n2n1)NCC1CCCO1 (configuration not stated)	6	-12	12	-1	13	-2	.
COc1ccc(-n2nnnc2-c2ccccc2)cc1	68*	38	19	80*	89*	52*	50*
COc1ccccc1NC(=O)Cn1nnc(C(=O)NCc2cccs2)c1N	.	56	86*	.	.	79*	53*
Cc1ccc(NC(=S)NCCN(C2CCCCC2)C2CCCC2)cc1	11	-13	-3	11	-8	8	.
CCS(=O)(=O)c1ncc(Cl)c(C(=O)Nc2ccc(C)cc2)n1	.	20	-27	.	.	75*	42*
COc1cccc(/C=N/Nc2snc(SC)c2C#N)c1	3	17	.	1	-30	44*	37*
COc1ccc(NC(=S)NNC(=O)c2ccccc2OC(F)F)cc1	55*	-24	-49	76*	26	39*	23*
Clc1ccc(C2=C3CCCCn4c(-c5ccccc5)c[n+](c43)C2)cc1	1	7	15	-4	1	-10	.
Cc1nnc(N/N=C/c2cc(C)n(-c3ccc(F)cc3)c2C)n1N	5	-12	-1	2	2	99*	-4
CCC(=O)N1CCN(c2ccc(NC(=O)c3ccc([N+](=O)[O-])o3)cc2Cl)CC1	60*	14	77*	88*	92*	67*	63*
Clc1ccc(CSc2nncn2-c2ccc3c(c2)OCCO3)cc1	2	2	66*	6	.	32*	31*
O=C(Cc1cccc2ccccc12)Nc1ccc(O)cc1C(=O)O	.	3	11	.	.	-1	.
Cc1ccccc1OCCOC(=O)c1c(-c2ccccc2)noc1C	.	38	-16	.	.	54*	28*
Cc1ccnc(Nc2nc(-c3ccc(O)c(O)c3)cs2)c1	.	-86	-148	.	.	36*	18
C=CCn1c(SCC(=O)c2cccs2)nc2sc(CC)cc2c1=O	0	-13	26	-3	2	30*	36*
COc1cc(CN2CCSCC2)cc(OC)c1OC	6	8	11	0	-21	-1	.
CC1=Nc2cc(C(=O)NCCCN3CCN(C)CC3)ccc2Sc2ccc(C)cc21	.	-35	0	.	.	-3	.
Cc1ccc2[nH]c3c(c2c1)CCCC3C(N)=O (configuration not stated)	4	-37	-25	-1	-16	-4	.
CCOC(=O)CSC1=C(C#N)C(c2ccc(C)o2)CC(=O)N1 (configuration not stated)	79*	55	78*	74*	95*	83*	59*
CCc1nnc(NC(=O)c2nc(S(=O)(=O)Cc3ccc(C)cc3)ncc2Cl)s1	.	4	-52	.	.	50*	18
O=C(Nc1ccc(OC(=O)c2ccco2)cc1)c1ccco1	4	-32	-5	-3	-11	0	.
CCCCCN=Cc1c(C)[nH]n(-c2nc3ccccc3s2)c1=O	46*	-39	62*	48*	-55	45*	51*
COc1ccccc1N1CCN(C(=O)c2ccc3[nH]c(C)c(C)c3c2)CC1	.	58	72*	.	.	73*	57*
CCCC(=O)NC(c1ccccc1)c1ccc2cccnc2c1O (configuration not stated)	.	89*	65*	.	.	42*	66*
Cc1ccn2c(=O)c(NC(=O)COc3ccccc3)c(C)nc2c1	.	.	-10	.	.	.	.
SMILES	BaF3 parental	KLF5 inhibitor	aSyn 5UTR inh	Ba/F3 V617F tox	APP transl inh	IEC-6 tox	IEC-6 cytotox cf
Cc1nnc(N/N=C/c2c(Cl)cccc2Cl)n1N	0	-3	-2	-1	4	102*	-13
CCOc1cc(NC(=O)c2cccs2)c(OCC)cc1NC(=O)CCC(=O)NCc1ccccn1	64*	37	6	81*	.	57*	12
COc1cc(OC)cc(C(=O)c2c(C)c(C#N)c3ccccn23)c1	.	58	52	.	.	52*	18
O=C(NCC(=O)N1CCCC1C(=O)O)OC1CCCCC1 (configuration not stated)	3	-24	12	1	5	-4	.
C/C(=N\NC(=O)c1cccc(F)c1)c1ccc(Br)s1	14	6	-45	7	-3	24*	32*
C[C@H](NC(=O)c1ccccc1Cl)C(=O)Nc1ccccc1F	.	-26	3	.	.	-6	.
N#CC1=C2SCC(O)(c3ccccc3)N2C(=O)CC1c1ccccc1 (configuration not stated)	79*	56	-16	82*	92*	77*	60*
CC(C)CCNC(=O)CN(Cc1ccccc1)C(=O)CCC(=O)Nc1nccs1	.	-16	7	.	.	3	.
Cc1ccc(NC(=O)OCC(F)(F)C(F)F)cc1NC(=O)OCC(F)(F)C(F)F	3	-2	18	-2	3	4	.
CCC[C@@H](CN[C@@H](CNC)C(C)C)NCCCCc1ccccc1	.	-7	-14	.	.	44*	66*
CCCCCCCCCOC(=O)C[n+]1csc(CCO)c1C	-3	17	-18	-5	-8	1	.
O=C1c2cccc3c([N+](=O)[O-])ccc(c23)C(=O)N1O	.	-22	-35	.	.	85*	11
CC(=O)c1c(C)oc2c1C(=O)c1ccccc1C2=O	8	-12	-62	-1	2	3	.
COc1ccc(N/C(N)=N/c2nc(CSc3ccc(Cl)cc3)cc(=O)[nH]2)cc1	3	-23	16	-1	5	0	.
Cc1ccc(C(=O)NC2CCN(S(=O)(=O)c3ccccc3)CC2)cc1	4	-4	32	-3	-11	-7	.
COc1ncnc(OC)c1S(=O)(=O)Nc1ccc(C(F)(F)F)cc1	.	-24	13	.	.	-2	.
CC1CCC(NC(=O)C(=O)Nc2ccc3c(c2)OCO3)CC1 (configuration not stated)	.	-181	-114	.	.	5	.
Cc1ccc(-n2c(Cl)c(Cl)nc(Cl)c2=O)cc1	58*	21	.	96*	97*	41*	40*
COc1ccc(C(=O)Oc2ccc3c(c2)OCO3)cc1OC	3	-6	-59	6	-21	4	.

High-throughput results deposited in PubChem by several laboratories.
